# Bioassay records from PubChem BioAssay.
# eIF4E 4G PPI: eIF4E/eIF4G interaction inhibition in translation initiation | TR-FRET eIF4E-eIF4GI(517-606) binding, 2 h | inhibition, % at 21.7 µM | P63073+Q04637 | 220,000 compounds, 0.37% hits;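 note: 0% = full FRET control wells and 100% = background wells lacking eIF4GI fragment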
# Mcl1-Bid inh: Mcl-1/Bid interaction inhibition. Q07820. TR-FRET Mcl-1/Bid-Dy647 peptide binding, 1536-well. inhibition, % at 21.7 µM. 220,000 compounds, 0.97% hits;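 active = compounds that cut the binding signal by more than half at the single screening dose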;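 note: His-tagged Mcl-1 with europium anti-His antibody binding Bid BH3 peptide; 0% = Mcl-1 plus peptide wells and 100% = peptide-only wells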
# Target sequence (Q07820 whole entry, looked up): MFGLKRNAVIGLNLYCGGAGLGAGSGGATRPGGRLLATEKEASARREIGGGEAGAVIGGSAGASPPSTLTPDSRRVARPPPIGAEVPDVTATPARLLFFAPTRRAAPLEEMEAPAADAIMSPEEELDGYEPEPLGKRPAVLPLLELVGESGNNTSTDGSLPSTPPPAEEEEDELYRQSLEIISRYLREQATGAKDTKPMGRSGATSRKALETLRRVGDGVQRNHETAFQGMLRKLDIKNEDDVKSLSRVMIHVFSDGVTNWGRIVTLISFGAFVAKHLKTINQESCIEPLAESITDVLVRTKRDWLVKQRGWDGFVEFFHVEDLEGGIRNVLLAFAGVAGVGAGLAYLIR
# p47phox inh: blocks human p47phox regulatory protein of NADPH oxidases | inhibition, % at 24.7 µM | P14598 | AID 1274 | 220,000 compounds, 0.53% hits | p47phox/p22phox peptide binding, fluorescence polarization, 2 h;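 note: 0% = p47phox with labelled peptide and 100% = labelled peptide alone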
# 14-3-3 Bad inh: disrupts binding of bovine 14-3-3 zeta to phospho-Bad peptide; TR-FRET 14-3-3zeta/Dy647-pBad peptide displacement, 1 h; inhibition, % at 21.7 µM; 220,000 compounds, 0.71% hits;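 active = inhibition above about 70%, limit read from the data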;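 note: 0% = full 14-3-3 plus peptide FRET controls and 100% = background without 14-3-3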
# Target sequence (P63103 whole entry, looked up): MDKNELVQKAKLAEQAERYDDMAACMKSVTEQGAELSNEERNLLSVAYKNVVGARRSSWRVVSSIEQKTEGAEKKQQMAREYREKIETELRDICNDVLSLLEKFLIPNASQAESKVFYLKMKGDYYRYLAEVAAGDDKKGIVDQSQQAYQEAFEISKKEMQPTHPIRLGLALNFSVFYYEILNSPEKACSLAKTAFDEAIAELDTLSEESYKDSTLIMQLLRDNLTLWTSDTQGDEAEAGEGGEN
# Mcl1-Noxa inh: disrupts binding of human Mcl-1 to Noxa peptide; AID 1022; inhibition, % at 21.7 µM; 220,000 compounds, 1.5% hits; TR-FRET Mcl-1/Noxa peptide binding, 2 h; Q07820;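 active = compounds that cut the protein-peptide binding signal by more than 50% relative to plate controls in a single-dose test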;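 note: His-tagged Mcl-1 with rhodamine Noxa BH3 peptide and terbium anti-His antibody; 0% = Mcl-1 plus Noxa peptide wells and 100% = peptide-only wells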
# Bim-Mcl-1: human Bim-Mcl-1 interaction inhibition; 190,000 compounds, 0.1% hits; inhibition, % at 10 µM; Q07820; Bead-based flow cytometry, Bim peptide-Mcl-1 binding; AID 1009; in the data active = inhibition above about 40%;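 note: 0% = no compound tracer wells and 100% = peptide blocker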
# Numbers without * were called inactive; x = no result given; [ ] = dose if it differs, or a comment. The list is not random: actives were taken first. Their share in the collection is about 3.3%.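 Rule for the calls, unless noted: active = inhibition above about 30% (limit read from the data); inactive = the rest.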
SMILES,eIF4E 4G PPI,Mcl1-Bid inh,p47phox inh,14-3-3 Bad inh,Mcl1-Noxa inh,Bim-Mcl-1
O=C(Cc1coc2cc3c(cc12)CCC3)OCc1cc(=O)n2c(n1)sc1ccccc12,7.4,-16.1,-15.5,-0.5,51.3*,-3.0
O=C1OCC2OC(O)C(O)C(O)C2OC(=O)c2cc(O)c(O)c(O)c2-c2c(O)c(O)c3oc(=O)c4c(c(O)c(O)c5oc(=O)c2c3c54)-c2c1cc(O)c(O)c2O (centres undefined),34.4*,-9.8,0.7,75.2*,104.7*,x
N#C/C(=N\Nc1cccc(C(F)(F)F)c1)C(=O)c1ccsc1,2.1,-10.1,-12.1,-6.4,8.2,x
CCOC(=O)Cc1nn(Cc2nc(-c3ccc(C#N)cc3)cs2)c(=O)c2ccccc12,-0.8,-6.8,-6.7,8.2,-3.2,x
CC(C)n1c(Nn2cnnc2)nc2ccccc21,3.3,-45.8,-10.5,-8.4,102.6*,2.0
COc1ccc(-n2ncc3c(=O)n(Cc4c(F)cccc4Cl)cnc32)cc1,-0.8,-22.6,-1.6,-6.1,3.1,0.0
O=C(O)Cc1sc(N/N=C\c2ccccc2)nc1-c1ccccc1,-2.8,-35.3,-6.4,-10.7,61.9*,-3.0
COc1ccc(CCNc2nc(C)nc3c2oc2ccccc23)cc1OC,0.3,-0.8,1.2,75.3*,26.1,-1.0
NC(=S)n1[nH]c(-c2ccc([N+](=O)[O-])cc2)c(N=Nc2cccc([N+](=O)[O-])c2)c1=O,12.6,82.5*,-2.2,90.9*,85.4*,1.0
O=C(CN1C(=O)S/C(=C\c2ccccc2)C1=O)NNC(=O)c1ccccc1O,2.8,6.4,14.3,7.8,13.9,-5.0
Cn1c(CC(=O)Nc2ccc(Cl)c(Cl)c2)nnc1SCC(=O)N1CCN(c2ccccc2)CC1,-1.8,-14.5,-8.8,-0.2,16.6,0.0
COc1ccc(S(=O)(=O)c2c(N)n(Cc3ccco3)c3nc4ccccc4nc23)cc1,-7.1,1.7,-55.0,-2.4,57.5*,1.0
Cc1ccc(-c2[nH]ncc2/C=N/n2c(COc3ccccc3)nc3ccccc3c2=O)cc1,1.8,10.5,11.0,18.6,-15.3,-1.0
CCCn1nc(C(=O)Nc2ccc(S(=O)(=O)Nc3nccs3)cc2)c2ccccc2c1=O,-0.1,-35.4,-55.9,8.4,51.1*,-1.0
O=C(/C=C/c1cn(-c2ccccc2)nc1-c1cccnc1)N1CCCC1,-0.8,-13.4,-5.3,-6.2,-5.6,-1.0
Cc1ccc(-n2cnnn2)c2cccnc12,4.6,57.2*,-29.7,-4.3,-31.5,8.0
O=C(Cc1ccccn1)Nc1ccccc1,7.8,16.0,-8.2,73.0*[fluorescence artefact?],23.9,-2.0
CC(C)N1CCN(Cc2ccc(Sc3nncn3C)o2)CC1CCO (centres undefined),94.0*,-9.5,-7.3,-1.8,-21.5,x
C=CCSc1nc2c(c(=O)[nH]c(=O)n2C)n1C/C=C(/C)Cl,9.7,-1.0,-11.6,-5.9,57.5*,-4.0
CC12CCC(C(=O)N3CCCCCC3)(OC1=O)C2(C)C (centres undefined),-10.8,-23.2,-15.9,-12.0,-4.5,0.0
Cc1ccc(C)c(NC2=CC(=O)CC(C)(C)C2)c1C#N,1.3,-2.0,9.7,75.7*,1.3,0.0
Cc1oc(-c2ccccc2)cc1C(=O)Nc1ccc(N(C)C)cc1,20.1,6.0,-3.0,2.6,72.8*,0.0
COc1ccccc1N1C(=O)C=C(Sc2nc(C)cc(C)n2)C1=O,14.1,-30.4,18.0,10.5,54.4*,x
Cc1ccc([N+](=O)[O-])cc1NC(=O)CN1CCCCC1,0.6,-27.7,-4.9,10.7,6.0,-3.0
O=C(O)c1ccc(N/N=C/c2ccc(-c3cc(Cl)ccc3Cl)o2)cc1,6.3,61.7*,-24.8,14.3,110.6*,x
SMILES,eIF4E 4G PPI,Mcl1-Bid inh,p47phox inh,14-3-3 Bad inh,Mcl1-Noxa inh,Bim-Mcl-1
O=C(NCC1COc2ccccc2O1)C1CCN(S(=O)(=O)c2cccc3nsnc23)CC1 (centres undefined),9.1,-6.2,-3.5,84.7*,13.6,-2.0
O=C(O)CSc1cc(C(=O)c2ccccc2O)cn2c(=O)c3c4c(sc3nc12)CCCC4,17.1,50.5*,-19.4,75.0*,79.6*,x
Cc1ccc(Nc2cc(C)c3c(O)cccc3n2)cc1C,-0.3,-25.0,-10.0,-1.2,53.8*,x
COc1cc(/C=N/Nc2nnc3c(n2)[nH]c2ccccc23)ccc1O,9.1,90.0*,2.9,83.1*[fluorescence artefact?],93.9*,0.0
COc1ccc2c(c1)O[C@@H](c1ccc3c(c1)OCO3)[C@H](OC(=O)Nc1cc(OC)c(OC)c(OC)c1)C2=O,5.5,-5.4,-5.6,-9.6,9.0,0.0
Cc1ccc2[nH]c3c(c2c1)CN(C)CC3,-1.3,-14.9,-3.4,74.5*,-2.1,-1.0
CC(=O)N1CCC(N(CCN2CCOCC2)C(=S)Nc2c(C)cccc2C)CC1,-0.8,-60.3,-8.4,-14.6,0.2,1.0
O=c1oc(-c2ccco2)nc2c1cnn2-c1ccccc1,5.7,0.8,3.1,-0.8,20.0,-6.0
Cc1ccc(C)c(N2CC(C(=O)O)CC2=O)c1 (centres undefined),2.9,-15.4,-6.5,-4.7,2.8,0.0
Cc1ccc(OCCN2C(=O)C(=O)c3cccc(C)c32)cc1,0.4,-10.3,-15.6,-0.7,-6.3,-3.0
C=CCNCCCOc1ccc(Cl)cc1C(C)(C)C,-1.7,32.5,-10.2,65.2,27.6,2.0
NC(=NCc1ccc2c(c1)OCO2)NC(=O)c1ccccc1,68.1*,7.5,-11.6,77.3*,8.7,-1.0
Nc1nnnn1CC(=O)N/N=C/c1cc([N+](=O)[O-])ccc1Cl,0.5,-29.7,-6.5,-5.8,-4.2,1.0
CCOc1cc(C(=O)Nc2ccc(F)cc2)cc(Br)c1OC,0.6,-10.4,-19.9,-7.6,1.6,-7.0
CCOC(=O)c1c(C)oc2c1c(C(c1ccccc1)N1CCOCC1)c(O)c1ccccc12 (centres undefined),-3.5,59.8*,1.5,1.1,57.6*,1.0
COc1cccc(-c2nc(NC(C)C)c3ccccc3n2)c1O,16.4,-57.6,-32.5,45.0,33.2,0.0
Nc1ccc(-c2cc(N)n(-c3ccccc3)n2)cc1,7.8,-3.8,13.9,81.0*,34.1,-3.0
Cc1nn(C)cc1CN(C)C(=O)c1cc(COc2ccc(F)cc2F)on1,1.0,-14.9,-2.9,-6.3,-16.2,-3.0
Cc1cc(N=Cc2c(O)ccc3ccccc23)no1,2.8,-14.9,-4.0,14.3,29.8,-2.0
Cc1ccc(NC2=NCC(=O)N2C2CCCC2)cc1,-3.5,-7.6,-3.8,0.8,10.2,2.0
O=C(COC(=O)c1cc(S(=O)(=O)NCc2ccccc2)ccc1O)c1cc2ccccc2o1,-0.4,-9.8,-48.6,3.2,8.9,x
O=C(CCCCCn1c(=S)[nH]c2ccc(N3CCOCC3)cc2c1=O)NCc1cccc(Cl)c1,3.2,-15.8,16.3,1.0,9.3,0.0
CC(NC(=O)CSc1nnc(CC(=O)Nc2ccc(Cl)c(Cl)c2)n1C)c1ccccc1 (centres undefined),42.6*[fluorescence artefact?],-1.4,-14.8,62.4,13.8,0.0
Cc1cc2c(C)cc(=O)[nH]c2cc1NC(=O)CCl,7.3,4.7,-13.4,4.6,24.6,x
O=C1c2cccnc2C(=O)N1Cc1ccccc1,-3.5,6.6,-5.3,0.4,-41.7,-3.0
